# In the supplement of paper PMC10037445:
# Whole data set: some 2,900 compounds, median “NF-kB SEAP reporter activity, fold change vs agonist alone” near 0.99, cut for the highest 2% near 2.6. The list comes from a sample in which the highest values are over-represented; it also holds similar structures and randomly drawn compounds.
# What was measured:
# RAW-Dual [1] = experiment: NF-kB SEAP reporter activity, fold change vs agonist alone; higher = enhanced NF-kB activity; settings: cytotoxicity flag (confluency mask): not cytotoxic
# Outline: (§1)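 After 50 nL of library stock was delivered by pin tool to RAW-Dual macrophages (50,000 cells/well, DMEM, 384-well plates), a PRR agonist was added 1 h later and the plates were kept at 37 °C, 5% CO2. Twenty hours later, IRF was read from supernatant by QuantiLuc luminescence and NF-κB by QuantiBlue absorbance at 620 nm. Reporter activity is stated as fold change over agonist-alone wells. Wells with IncuCyte confluency under 70% of agonist controls in both mask sets were counted as cytotoxic.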
# RAW-Dual [2] = experiment: NF-kB SEAP reporter activity, fold change vs agonist alone; cytotoxicity flag (confluency mask): not cytotoxic; higher = enhanced NF-kB activity
# Outline: as §1
# [3] = library stock concentration (final ~1000-fold dilution): 10 mM, agonist: Imiquimod (TLR7) […]
# [4] = library stock concentration (final ~1000-fold dilution): 10 mM, agonist: MPLA (TLR4) […]
# [5] = agonist: ODN 1826 (TLR9) 0.5 ug/mL
# [6] = agonist: Pam2CSK4 (TLR2/6) 0.1 ug/mL
# [7] = agonist: Pam3CSK4 (TLR2/1) 0.1 ug/mL
compound,measurement,setting,value
Nc1ccn(C2CSC(CO)O2)c(=O)n1 (stereo not drawn),NF-kB SEAP reporter activity,RAW-Dual [1]; [3],0.893
same,NF-kB SEAP reporter activity,RAW-Dual [1]; [4],1.04
Nc1ccn(C2CSC(CO)O2)c(=O)n1 (stereo not drawn) (library stock concentration (final ~1000-fold dilution): 10 mM),NF-kB SEAP reporter activity,RAW-Dual [2]; agonist: LPS (TLR4) 0.1 ug/mL,0.862
same,NF-kB SEAP reporter activity,RAW-Dual [2]; [5],1.03
same,NF-kB SEAP reporter activity,RAW-Dual [2]; [6],0.999
same,NF-kB SEAP reporter activity,RAW-Dual [2]; [7],1.11
COC1CCC(N2C(=O)CNc3ncc(-c4ccc(C(C)(C)O)nc4)nc32)CC1 (stereo not drawn),NF-kB SEAP reporter activity,RAW-Dual [1]; [3],0.711
same,NF-kB SEAP reporter activity,RAW-Dual [1]; [4],0.53
COC1CCC(N2C(=O)CNc3ncc(-c4ccc(C(C)(C)O)nc4)nc32)CC1 (stereo not drawn) (library stock concentration (final ~1000-fold dilution): 10 mM),NF-kB SEAP reporter activity,RAW-Dual [2]; agonist: LPS (TLR4) 0.1 ug/mL,0.463
same,NF-kB SEAP reporter activity,RAW-Dual [2]; [5],0.349
same,NF-kB SEAP reporter activity,RAW-Dual [2]; [6],0.719
same,NF-kB SEAP reporter activity,RAW-Dual [2]; [7],0.458
CC(NC(=O)C(=O)Nc1ccccc1C(C)(C)C)C(=O)NC(CC(=O)O)C(=O)COc1c(F)c(F)cc(F)c1F (stereo not drawn) (library stock concentration (final ~1000-fold dilution): 10 mM),NF-kB SEAP reporter activity,RAW-Dual [2]; agonist: LPS (TLR4) 0.1 ug/mL,0.607
same,NF-kB SEAP reporter activity,RAW-Dual [2]; [5],1.25
same,NF-kB SEAP reporter activity,RAW-Dual [2]; [6],0.912
same,NF-kB SEAP reporter activity,RAW-Dual [2]; [7],1.17
CC(NC(=O)C(=O)Nc1ccccc1C(C)(C)C)C(=O)NC(CC(=O)O)C(=O)COc1c(F)c(F)cc(F)c1F (stereo not drawn),NF-kB SEAP reporter activity,RAW-Dual [1]; [3],1.15
same,NF-kB SEAP reporter activity,RAW-Dual [1]; [4],0.848
CCOC(=O)Nc1cc(-c2ccc(C)c(NS(C)(=O)=O)c2)nn2c(C)nnc12,NF-kB SEAP reporter activity,RAW-Dual [1]; [3],1.43
same,NF-kB SEAP reporter activity,RAW-Dual [1]; [4],2.52
CCOC(=O)Nc1cc(-c2ccc(C)c(NS(C)(=O)=O)c2)nn2c(C)nnc12 (library stock concentration (final ~1000-fold dilution): 10 mM),NF-kB SEAP reporter activity,RAW-Dual [2]; agonist: LPS (TLR4) 0.1 ug/mL,3.81
same,NF-kB SEAP reporter activity,RAW-Dual [2]; [5],1.93
same,NF-kB SEAP reporter activity,RAW-Dual [2]; [6],0.828
same,NF-kB SEAP reporter activity,RAW-Dual [2]; [7],1.44
CCOC(=O)C1=CC(OC(CC)CC)C(NC(C)=O)C(N)C1 (stereo not drawn),NF-kB SEAP reporter activity,"RAW-Dual [1]; library stock concentration (final ~1000-fold dilution): 2 mM, agonist: Imiquimod (TLR7) […]",0.848
same,NF-kB SEAP reporter activity,"RAW-Dual [1]; library stock concentration (final ~1000-fold dilution): 2 mM, agonist: MPLA (TLR4) […]",1.03
CCOC(=O)C1=CC(OC(CC)CC)C(NC(C)=O)C(N)C1 (stereo not drawn) (library stock concentration (final ~1000-fold dilution): 2 mM),NF-kB SEAP reporter activity,RAW-Dual [2]; agonist: LPS (TLR4) 0.1 ug/mL,1.17
same,NF-kB SEAP reporter activity,RAW-Dual [2]; [5],1.08
same,NF-kB SEAP reporter activity,RAW-Dual [2]; [6],1.16
same,NF-kB SEAP reporter activity,RAW-Dual [2]; [7],1.11
N#Cc1cnc(Nc2cc(NCC3CNCCO3)c(C(F)(F)F)cn2)cn1 (stereo not drawn),NF-kB SEAP reporter activity,RAW-Dual [1]; [3],1.66
same,NF-kB SEAP reporter activity,RAW-Dual [1]; [4],0.936
N#Cc1cnc(Nc2cc(NCC3CNCCO3)c(C(F)(F)F)cn2)cn1 (stereo not drawn) (library stock concentration (final ~1000-fold dilution): 10 mM),NF-kB SEAP reporter activity,RAW-Dual [2]; agonist: LPS (TLR4) 0.1 ug/mL,1.37
same,NF-kB SEAP reporter activity,RAW-Dual [2]; [5],1.25
same,NF-kB SEAP reporter activity,RAW-Dual [2]; [6],1.34
same,NF-kB SEAP reporter activity,RAW-Dual [2]; [7],1.5
CS(=O)c1ccc(-c2nc(-c3ccc(F)cc3)c(-c3ccncc3)[nH]2)cc1 (stereo not drawn),NF-kB SEAP reporter activity,RAW-Dual [1]; [3],1.52
same,NF-kB SEAP reporter activity,RAW-Dual [1]; [4],1.61
